The text below walks through data of PubChem BioAssay (NCATS).

For assay [1], the target named is Lysosomal acid glucosylceramidase (Homo sapiens) (UniProt P04062). The experiment in a line: Glucocerebrosidase-p2 (AID 348; in the data active = potency below about 10 µM; note: potency is the fitted concentration of half-maximal effect). As to conditions: purified GBA, blue fluorogenic substrate, 40 min. The gist of the method: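 Normal human glucocerebrosidase (0.2 nM) with blue fluorogenic substrate (80 uM final) in citrate/phosphate pH 5.9 with 10mM sodium taurocholate, 0.01% tween-20; 40 min RT, NaOH/glycine stop; fluorescence Ex 365/Em 440; AC50 from a titration from 0.6 nM upwards.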
Lysosomal acid glucosylceramidase (Homo sapiens), sequence (P04062 whole entry, looked up): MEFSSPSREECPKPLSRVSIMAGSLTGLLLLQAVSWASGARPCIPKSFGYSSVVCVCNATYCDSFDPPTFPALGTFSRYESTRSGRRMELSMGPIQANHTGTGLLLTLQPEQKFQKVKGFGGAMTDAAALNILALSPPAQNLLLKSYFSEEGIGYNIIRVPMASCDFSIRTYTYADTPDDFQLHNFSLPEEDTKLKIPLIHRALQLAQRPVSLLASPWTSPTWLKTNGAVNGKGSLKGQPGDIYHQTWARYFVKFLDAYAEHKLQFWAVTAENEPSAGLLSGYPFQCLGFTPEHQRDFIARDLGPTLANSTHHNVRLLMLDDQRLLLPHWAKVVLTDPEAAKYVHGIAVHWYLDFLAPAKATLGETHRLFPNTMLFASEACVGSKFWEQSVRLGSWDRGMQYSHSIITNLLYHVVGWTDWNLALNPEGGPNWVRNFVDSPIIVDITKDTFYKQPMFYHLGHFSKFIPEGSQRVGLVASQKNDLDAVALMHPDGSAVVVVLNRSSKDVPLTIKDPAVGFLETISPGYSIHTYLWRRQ

Assay [2] can be described thus: NFAT Signaling Pathway (AID 444; active = well fitted curve in either direction with a large enough effect, not every such curve was filed as active;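 note: carbachol stimulus at about its EC50 of 1 µM final; % is set by controls: 0 for no effect and ±100 for the full control effect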). The note with it: Jurkat NFAT-bla M1, carbachol, beta-lactamase ratio, 5 h; at 7.69 µM (top of the series) unless noted. In a few lines: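 Jurkat cells carrying an NFAT-driven β-lactamase reporter and co-transfected muscarinic M1 receptor were treated with compound plus carbachol (1 uM final, an EC50 level) for 5 h at 37 °C. CCF4 loading followed for 1 h at RT; 460/530 nm ratio gave %activity.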

Assay [3] can be described thus: Stat Signaling Pathway (AID 446; active = well fitted curve in either direction with a large enough effect, not every such curve was filed as active;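 note: ME-180 cervical cancer cells given 40 pM IL-6 alongside compound; SIE-controlled beta-lactamase reporter measured as 460/530 nm FRET emission ratio; % is set by controls: 0 for no effect and ±100 for the full control effect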). As to conditions: ME-180 SIE beta-lactamase reporter, IL-6 stimulated, 5 h; at 7.69 µM (top of the series) unless noted. The gist of the method: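 Normalization used AC90 stimulation (300 pM IL-6) and AC90 inhibition (125 nM pan-JAK inhibitor at 40 pM IL-6). The underlying signal is SIE-driven beta-lactamase in ME-180 cells after 5 h IL-6 exposure with compound.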

The target of assay [4] is Glucocorticoid receptor (Homo sapiens) (UniProt P04150). The experiment in a line: GR-GFP Redistribution (AID 450;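 active = compounds whose dose series gives a full or clear partial fitted curve of increased nuclear translocation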; note: potency is the fitted concentration of half-maximal effect). The note with it: U2OS GR-GFP nuclear translocation, laser cytometry, 2 h.
Glucocorticoid receptor (Homo sapiens), sequence (P04150 whole entry, looked up, the tested form may be a part): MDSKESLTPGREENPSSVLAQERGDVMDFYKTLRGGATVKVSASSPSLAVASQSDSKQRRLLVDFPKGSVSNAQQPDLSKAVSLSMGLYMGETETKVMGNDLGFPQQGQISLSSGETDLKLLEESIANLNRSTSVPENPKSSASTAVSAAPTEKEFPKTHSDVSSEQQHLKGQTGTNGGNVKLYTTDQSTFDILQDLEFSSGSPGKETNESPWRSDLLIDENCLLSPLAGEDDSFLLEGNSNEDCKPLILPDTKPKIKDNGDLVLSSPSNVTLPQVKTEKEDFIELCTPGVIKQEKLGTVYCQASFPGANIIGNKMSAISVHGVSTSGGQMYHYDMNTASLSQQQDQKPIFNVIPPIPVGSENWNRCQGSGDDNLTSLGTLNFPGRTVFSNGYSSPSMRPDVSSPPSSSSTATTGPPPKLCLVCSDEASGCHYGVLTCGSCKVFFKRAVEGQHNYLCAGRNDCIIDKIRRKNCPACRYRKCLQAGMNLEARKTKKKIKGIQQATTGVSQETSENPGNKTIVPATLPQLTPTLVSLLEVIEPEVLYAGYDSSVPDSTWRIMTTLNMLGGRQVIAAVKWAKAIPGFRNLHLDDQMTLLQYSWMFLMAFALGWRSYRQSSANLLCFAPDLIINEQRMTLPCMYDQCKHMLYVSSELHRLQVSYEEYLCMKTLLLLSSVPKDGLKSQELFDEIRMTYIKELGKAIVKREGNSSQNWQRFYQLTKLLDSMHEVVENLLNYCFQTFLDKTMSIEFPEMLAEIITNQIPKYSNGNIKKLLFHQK
Assay [5] concerns the target Mitogen-activated protein kinase 10 (Mus musculus) (UniProt Q61831). The experiment in a line: JNK3 AlphaScreen Assay (AID 530; active = well fitted curve in either direction with a large enough effect, not every such curve was filed as active;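 note: kinase came from lysate of stimulated human HepG2 cells; signal reports phosphorylation of biotinylated GST-cJun 1-79 at Ser73 with 10 µM ATP; % is set by controls: 0 for no effect and ±100 for the full control effect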). In a few lines: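 Phosphorylation of biotinylated GST-cJun(1-79) at Ser73 is measured by AlphaScreen proximity luminescence. Enzyme is JNK3 in HepG2 lysates activated with interleukin-1beta and tumor necrosis factor alpha; ATP is 10 uM final.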
(Alpha assays give light when donor and acceptor beads are brought close together.)

The target in assay [6] is Cytochrome P450 3A4 (Homo sapiens) (UniProt P08684). Briefly: qHTS Assay for Inhibitors and Substrates of Cytochrome P450 3A4 (AID 884). Note: nearly all actives have a fitted effect of over 50% in size. Note: potency is the fitted concentration of half-maximal effect. In a few lines:
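Luminescent readout of luciferin produced by CYP3A4 (20 nM) dealkylation of Luciferin-PPXE, 25 uM (its KM). NADPH-driven reaction ran 60 min at RT after 10 min compound preincubation; data scaled to 57 uM ketoconazole as 100% inhibition.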

The target is the same in assay [7]. Briefly: qHTS Assay for Activators of Cytochrome P450 3A4 (AID 885). Note: nearly all actives have a fitted effect of over 65% in size. The gist of the method:
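Human CYP3A4 dealkylates Luciferin-PPXE to luciferin, which luciferase detection converts to light. Substrate was at its KM (25uM), buffer 200mM KPO4, reaction 60 min at RT.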
Background: Quantitative high-throughput screening tests each substance at several concentrations.

In assay [8] the target is Cytochrome P450 2C19 (Homo sapiens) (UniProt P33261). The experiment in a line: qHTS Assay for Inhibitors and Substrates of Cytochrome P450 2C19 (AID 899). Note: potency is the fitted concentration of half-maximal effect; nearly all actives have a fitted effect of over 60% in size. The gist of the method: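 NADPH-dependent conversion of Luciferin-H EGE (10uM, at KM) by 5nM enzyme in 50mM KPO4, 60 min at 37C following 10 min compound preincubation. Stopped with luciferin detection buffer; luminescence read after 20 min.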
Cytochrome P450 2C19 (Homo sapiens), sequence (P33261 whole entry, looked up): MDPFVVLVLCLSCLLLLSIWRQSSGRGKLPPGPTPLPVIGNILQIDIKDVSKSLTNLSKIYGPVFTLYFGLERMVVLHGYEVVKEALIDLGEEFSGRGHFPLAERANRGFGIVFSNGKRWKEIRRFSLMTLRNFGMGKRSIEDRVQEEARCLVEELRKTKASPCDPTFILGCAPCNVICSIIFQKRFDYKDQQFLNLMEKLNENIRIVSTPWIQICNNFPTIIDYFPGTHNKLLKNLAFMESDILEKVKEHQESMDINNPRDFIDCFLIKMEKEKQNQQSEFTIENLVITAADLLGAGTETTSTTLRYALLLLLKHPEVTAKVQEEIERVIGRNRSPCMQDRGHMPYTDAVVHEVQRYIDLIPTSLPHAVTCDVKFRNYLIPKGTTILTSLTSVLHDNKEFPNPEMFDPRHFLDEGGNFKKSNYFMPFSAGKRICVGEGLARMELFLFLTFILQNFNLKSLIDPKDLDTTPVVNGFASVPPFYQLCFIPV

Assay [9] is described as follows: qHTS Assay for Lipid Storage Modulators (AID 1519; calls by dose curve). The note with it: Drosophila S3 cells, BODIPY lipid droplet/cell ratio, laser cytometry, cells loaded with oleic acid; for activity change, negative = inhibition: at 57.5 µM (top of the series). In a few lines: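 Cells seeded at 5,000 per well were treated with compounds over a concentration series and loaded with oleic acid (400 uM, as added). Lipid droplet fluorescence (488 nm excitation, 500-530 nm channel) was read by laser-scanning cytometry and normalized to 20 uM Triacsin C.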

For assay [10], the target named is Dual specificity protein kinase CLK4 (Homo sapiens) (UniProt Q9HAZ1). The experiment in a line: qHTS Assay for Inhibitors of CDC-like Kinase 4 (ADP-Glo Assay) (AID 1771). Note: nearly all actives have a fitted effect of over 70% in size. Note: potency is the fitted concentration of half-maximal effect. In a few lines: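 Compounds are pin-transferred onto substrate mix (100 uM RS peptide, 1 uM ATP), then 25 nM Clk4 is added. After 1 hr at room temperature, ADP-Glo reagent runs 45 min, detection reagent 30 min, then luminescence is read.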
Dual specificity protein kinase CLK4 (Homo sapiens), sequence (Q9HAZ1 whole entry, looked up): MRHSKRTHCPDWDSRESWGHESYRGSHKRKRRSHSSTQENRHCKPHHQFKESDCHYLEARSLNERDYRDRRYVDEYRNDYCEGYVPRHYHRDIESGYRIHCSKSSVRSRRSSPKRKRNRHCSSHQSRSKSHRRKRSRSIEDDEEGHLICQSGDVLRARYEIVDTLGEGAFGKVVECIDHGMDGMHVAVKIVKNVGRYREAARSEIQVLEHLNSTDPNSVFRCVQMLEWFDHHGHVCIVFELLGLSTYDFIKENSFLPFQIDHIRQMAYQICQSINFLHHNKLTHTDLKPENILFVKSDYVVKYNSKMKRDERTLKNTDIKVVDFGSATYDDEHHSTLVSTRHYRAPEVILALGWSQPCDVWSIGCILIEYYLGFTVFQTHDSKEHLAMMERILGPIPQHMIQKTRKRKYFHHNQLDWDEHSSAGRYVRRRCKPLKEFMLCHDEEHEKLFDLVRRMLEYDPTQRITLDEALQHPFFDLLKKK

The target in assay [11] is Ubiquitin carboxyl-terminal hydrolase 1 (Homo sapiens) (UniProt O94782). Briefly: Inhibitors of USP1/UAF1: Pilot qHTS (AID 504865). Note: nearly all actives have a fitted effect of over 35% in size. Note: potency is the fitted concentration of half-maximal effect. In a few lines: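 USP1/UAF1 complex (1nM) preincubated with compound 15 min at room temperature, then Ub-Rho substrate (150nM final) added. Fluorescence read kinetically at 480/540 nm, 6 reads every 60 seconds. Buffer: 50mM HEPES pH 7.8, 0.5mM EDTA, 0.1 mg/ml BSA, 1mM TCEP, 0.01% Tween-20.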
Ubiquitin carboxyl-terminal hydrolase 1 (Homo sapiens), sequence (O94782 whole entry, looked up): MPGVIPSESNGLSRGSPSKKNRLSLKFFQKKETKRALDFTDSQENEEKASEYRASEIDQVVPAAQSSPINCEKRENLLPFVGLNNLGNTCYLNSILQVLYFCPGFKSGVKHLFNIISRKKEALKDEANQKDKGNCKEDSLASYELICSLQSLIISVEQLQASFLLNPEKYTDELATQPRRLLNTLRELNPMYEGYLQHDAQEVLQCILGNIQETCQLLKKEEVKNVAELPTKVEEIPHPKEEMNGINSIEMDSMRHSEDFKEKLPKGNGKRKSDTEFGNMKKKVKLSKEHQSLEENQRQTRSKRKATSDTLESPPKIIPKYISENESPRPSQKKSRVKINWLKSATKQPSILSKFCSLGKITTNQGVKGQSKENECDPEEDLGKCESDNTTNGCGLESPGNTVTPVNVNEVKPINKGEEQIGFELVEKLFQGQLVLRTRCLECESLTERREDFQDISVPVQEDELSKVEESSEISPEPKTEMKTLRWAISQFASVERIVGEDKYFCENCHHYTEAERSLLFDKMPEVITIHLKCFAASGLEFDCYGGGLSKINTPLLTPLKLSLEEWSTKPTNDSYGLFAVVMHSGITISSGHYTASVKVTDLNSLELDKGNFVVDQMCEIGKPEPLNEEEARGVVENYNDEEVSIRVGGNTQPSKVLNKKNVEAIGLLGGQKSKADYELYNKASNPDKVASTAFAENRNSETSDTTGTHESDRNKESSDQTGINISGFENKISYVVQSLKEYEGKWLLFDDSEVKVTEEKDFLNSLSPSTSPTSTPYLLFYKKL

Assay [12] can be described thus: Primary qHTS for small molecule stabilizers of the endoplasmic reticulum resident proteome: Secreted ER Calcium Modulated Protein (SERCaMP) assay (AID 1508630). Note: % is set by controls: 0 for no effect and ±100 for the full control effect. In a few lines:
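The SH-SY5Y reporter protocol was run at 3 concentrations up to 38.3 uM (primary) or 11 concentrations (follow-up): 16 h compound, 100 nM thapsigargin for 4 h, then extracellular luciferase luminescence.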

The nature of assay [13]: AP1 Signaling Pathway (AID 357; active = well fitted curve in either direction with a large enough effect, not every such curve was filed as active; note: % is set by controls: 0 for no effect and ±100 for the full control effect). As to conditions: ME-180 (cervical carcinoma) AP-1-bla reporter, EGF-induced, beta-lactamase ratio, 5 h; at 7.69 µM (top of the series) unless noted. In a few lines:
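ME-180 cells with beta-lactamase reporter under AP-1 response element, stimulated with EC50 EGF; compounds tested in titration series, 5 h at 37 °C. CCF4 substrate added 2.5 h at room temperature; 460/530 nm emission ratio gave %activity and AC50.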

For assay [14], the target named is Cytochrome P450 1A2 (Homo sapiens) (UniProt P05177). The experiment in a line: p450-cyp1a2 (AID 410; calls by dose curve; note: potency is the fitted concentration of half-maximal effect). In a few lines: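 O-Demethylation of luciferin 6' methyl ether by human CYP1A2 is monitored as luciferase luminescence. Substrate sits at Km (100uM); enzyme is 20nM. Values are scaled to 57 uM furafylline as maximal inhibition.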
Cytochrome P450 1A2 (Homo sapiens), sequence (P05177 whole entry, looked up): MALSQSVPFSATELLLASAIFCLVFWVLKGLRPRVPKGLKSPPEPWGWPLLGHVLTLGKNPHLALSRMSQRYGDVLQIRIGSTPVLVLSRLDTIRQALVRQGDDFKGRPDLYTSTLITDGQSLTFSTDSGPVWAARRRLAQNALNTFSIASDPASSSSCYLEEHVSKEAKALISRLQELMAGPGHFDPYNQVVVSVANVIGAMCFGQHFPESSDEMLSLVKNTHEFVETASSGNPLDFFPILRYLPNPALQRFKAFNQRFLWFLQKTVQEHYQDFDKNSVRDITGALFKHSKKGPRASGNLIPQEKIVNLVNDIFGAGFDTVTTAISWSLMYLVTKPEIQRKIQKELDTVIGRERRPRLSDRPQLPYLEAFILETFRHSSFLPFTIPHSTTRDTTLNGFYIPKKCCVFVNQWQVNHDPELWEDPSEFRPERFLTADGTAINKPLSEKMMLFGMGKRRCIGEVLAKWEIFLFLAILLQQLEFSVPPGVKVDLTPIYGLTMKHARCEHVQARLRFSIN
In assay [15] the target is Glucocorticoid receptor (Homo sapiens) (UniProt P04150). Briefly: GR-EFC Redistribution (AID 451; calls by dose curve; note: potency is the fitted concentration of half-maximal effect). As to conditions: CHO-K1 GR-EFC translocation, beta-gal luminescence, 2 h. In a few lines:
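CHO-K1 cells stably expressing nuclear-localized β-gal enzyme acceptor and GR fused C-terminally to the enzyme donor fragment; ligand-driven nuclear translocation restores β-gal by complementation. Compounds titrated up to 46 uM final, 2 h at 37 °C; luminescence read.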

The target of assay [16] is Dual specificity protein kinase CLK4 (Homo sapiens) (UniProt Q9HAZ1). The experiment in a line: qHTS Assay for Inhibitors of CDC-like Kinase 4 (ADP-FP Assay) (AID 1795). Note: % is set by controls: 0 for no effect and ±100 for the full control effect; nearly all actives have a fitted effect of over 60% in size. The gist of the method:
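Recombinant human Clk4 (6.25 nM) phosphorylated RS repeat peptide (100 uM) with 1 uM ATP in Tris pH 7.5/MgCl2/EGTA/DTT/Triton buffer for one hour. ADP was quantified by Transcreener competitive fluorescence polarization against an ADP calibration curve.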

Assay [17] deals with 3',5'-cyclic-AMP phosphodiesterase 4B (Homo sapiens) (UniProt Q07343). The experiment in a line: qHTS Assay for Inhibitors of PDE-IV (AID 607; active = well fitted activation curve with a large enough effect in the main read-out, with a control signal flat, not every such curve was filed as active; note: % of control where 0% means no effect). In a few lines: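 HEK293 ACTOne cells with CNG channel (1000/well), endogenous PDE4; membrane potential dye, compounds up to 22.9 uM final. Fluorescence Ex 535/Em 590; RO 20-1724 (100 uM final) as reference.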
3',5'-cyclic-AMP phosphodiesterase 4B (Homo sapiens), sequence (Q07343 whole entry, looked up): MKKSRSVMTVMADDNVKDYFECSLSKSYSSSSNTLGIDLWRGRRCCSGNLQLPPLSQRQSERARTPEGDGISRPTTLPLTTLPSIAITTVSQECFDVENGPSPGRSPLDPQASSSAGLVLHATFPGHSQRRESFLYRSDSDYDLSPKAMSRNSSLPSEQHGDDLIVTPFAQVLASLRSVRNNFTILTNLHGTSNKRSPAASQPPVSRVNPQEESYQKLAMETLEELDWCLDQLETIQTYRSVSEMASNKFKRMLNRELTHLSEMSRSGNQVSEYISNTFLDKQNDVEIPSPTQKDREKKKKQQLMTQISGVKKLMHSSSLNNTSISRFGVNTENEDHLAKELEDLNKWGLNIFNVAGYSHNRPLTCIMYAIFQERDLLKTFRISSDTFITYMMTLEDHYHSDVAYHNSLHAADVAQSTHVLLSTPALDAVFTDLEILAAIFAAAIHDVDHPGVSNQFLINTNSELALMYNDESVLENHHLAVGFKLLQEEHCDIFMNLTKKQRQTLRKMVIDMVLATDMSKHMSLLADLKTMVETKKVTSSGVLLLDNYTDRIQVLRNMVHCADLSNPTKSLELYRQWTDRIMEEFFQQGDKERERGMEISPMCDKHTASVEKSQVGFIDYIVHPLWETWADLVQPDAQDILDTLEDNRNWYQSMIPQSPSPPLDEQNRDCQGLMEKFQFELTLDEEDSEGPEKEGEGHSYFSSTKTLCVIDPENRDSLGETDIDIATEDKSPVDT
[18] abbreviates: measured here: cell count channel max response.
Where [19] appears, read: measured here: lipid channel max response.

Records with an inconclusive call do not appear. Activity calls are given as the source filed them. Unless noted, calls come from the whole dose curve; as a rule, active = well fitted curve in the direction sought with a large enough effect; inconclusive = small, poorly fitted or top-dose-only effect, or another doubt; inactive = no such curve, though single readings can be large; an effect the other way counts as inactive or inconclusive.

Cytochrome P450 3A4 (Homo sapiens), sequence (P08684 whole entry, looked up): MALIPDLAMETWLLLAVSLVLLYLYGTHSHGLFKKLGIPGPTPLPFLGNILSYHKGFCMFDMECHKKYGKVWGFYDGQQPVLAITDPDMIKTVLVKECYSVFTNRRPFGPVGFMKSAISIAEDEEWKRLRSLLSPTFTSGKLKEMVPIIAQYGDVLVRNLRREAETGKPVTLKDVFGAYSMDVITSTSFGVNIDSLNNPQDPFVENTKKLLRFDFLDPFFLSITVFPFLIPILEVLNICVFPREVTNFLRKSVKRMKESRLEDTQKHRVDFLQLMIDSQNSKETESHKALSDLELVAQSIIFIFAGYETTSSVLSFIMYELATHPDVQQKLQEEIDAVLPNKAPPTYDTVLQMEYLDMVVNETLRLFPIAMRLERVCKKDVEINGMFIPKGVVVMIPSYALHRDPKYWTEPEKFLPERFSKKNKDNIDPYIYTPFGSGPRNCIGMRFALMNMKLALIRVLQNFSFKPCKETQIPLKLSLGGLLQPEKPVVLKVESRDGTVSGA

For the molecule `FC(F)(F)c1ccccc1-c1nc(NCc2cccs2)c2ccccc2n1`, the Potency is > 11.4 µM (inactive) in assay [1]; > 46 µM (inactive) in assay [4]; 3.98 µM (active) in [6]; 7.94 µM (active) in [8]; 7.94 µM (active) in assay [11]. Also, the results for the activity change, negative = inhibition in [2] and in assay [9] were -18.2% (inactive) and 2.3% (inactive), respectively. In addition, the activity, negative = inhibition in [3] is -11.7% (inactive). For the same molecule, in [5], the molecule was called inactive. The Potency result in assay [7], in assay [10] and in assay [12] was “inactive” throughout. Also, the max response in [9] (setting [18]) is 10.4%; in assay [9] (setting [19]) it was 10.9%.
In the case of `c1ccc2c(NC3CCNCC3)nc(-c3ccoc3)nc2c1`, the Potency in assay [1] is > 11.4 µM (inactive); in [14] it was 15.8 µM (active); in assay [4], > 46 µM (inactive); in [15] it was > 46 µM (inactive). The activity change, negative = inhibition in [13] was 8.91% (inactive); in assay [2] it was 5.13% (inactive); in [9] it was 0.038% (inactive). Besides, in assay [3], the activity, negative = inhibition is 7% (inactive). The outcome in assay [5] was inactive. Further, the results for the max response in [9] (setting [18]) and in [9] (setting [19]) were 5.08% and 2.41%, respectively. Moreover, the Potency entry in [10], in assay [11] and in assay [12] was “inactive” each time.
In the case of `CNc1nc(-c2ccccc2CN(C)C)nc2ccccc12`, the Potency in assay [1] is > 11.4 µM (inactive); in assay [14], 3.16 µM (active); in [15], > 46 µM (inactive). In addition, the activity change, negative = inhibition is -2.05% (inactive) in assay [2] and 1.92% (inactive) in [9]. Also, in assay [3], the activity, negative = inhibition is 17.3% (inactive). Also, in assay [5], the result was inactive. Further, the Potency entry in assay [7], in assay [10], in [16], in assay [11] and in assay [12] was “inactive” throughout. Besides, the max response in assay [9] (setting [18]) turned out to be 7.86%; in assay [9] (setting [19]) it was 7.77%.
In the case of `Cc1ccccc1-c1cc(NCCN2CCOCC2)ncn1`, the Potency in assay [1] was > 11.4 µM (inactive); in [14], 31.6 µM (active); in assay [4], > 46 µM (inactive); in assay [15], > 46 µM (inactive). Moreover, the figures for the activity change, negative = inhibition in [13], in [2] and in assay [9] were -3.13% (inactive), -3.03% (inactive) and -1.17% (inactive), respectively. In assay [3], the activity, negative = inhibition is 2.72% (inactive). Moreover, the molecule was classed as inactive in assay [5]. The Potency result in assay [6], in assay [10], in assay [11] and in assay [12] was “inactive” throughout. The max response in [9] (setting [18]) is -3.29%; in [9] (setting [19]), -5.46%.
Take `CCNc1ncc2nc(-c3cn(C)c4ccccc34)c(=O)n(-c3ccc(OC)cc3)c2n1`: the figures for the Potency in assay [1], in assay [4] and in assay [15] were > 11.4 µM (inactive), > 9.22 µM (inactive) and > 46 µM (inactive), respectively. Besides, the activity change, negative = inhibition in [13] was -24.5% (inactive); in assay [2], -8.46% (inactive); in [9] it was 5.38% (inactive). Further, the activity, negative = inhibition in assay [3] is -5.46% (inactive). Moreover, the call in assay [5] was inactive. For the same molecule, the max response in assay [9] (setting [18]) was determined as 20.6%; in [9] (setting [19]), 23%. Also, the Potency entry in assay [10], in assay [16], in [11] and in assay [12] was “inactive” in each case.
On to `CN(C)c1ccc(-c2ccc3ncnc(-n4ccnc4)c3c2)cc1`, for which the Potency in assay [1] is > 11.4 µM (inactive); in [14] it was 0.316 µM (active); in assay [4] it was > 46 µM (inactive); in [15] it was > 46 µM (inactive); in assay [10] it was 4.47 µM (active). Also, the activity, negative = inhibition in assay [3] is -10% (inactive). In assay [5], the call was inactive. Also, the Potency entry in assay [17], in assay [7], in assay [11] and in [12] was “inactive” throughout. In assay [9], the activity change, negative = inhibition was 7.19% (inactive). Besides, the figures for the max response in assay [9] (setting [18]) and in [9] (setting [19]) were 4.81% and 9.84%, respectively.
